Bioassay records deposited in PubChem BioAssay by National Center for Advancing Translational Sciences (NCATS).
This is a sample that favours compounds with a hit; in the whole collection about 1.1% have one here.
Tb PFK inh-1: inhibitors of T. brucei phosphofructokinase | O15648 | T. brucei PFK, ADP-Glo luminescence | 330,000 compounds, 0.17% hits | Potency, µM (top dose mostly 57.5 µM), without a hit: at the top dose activity, negative = inhibition, usual class: inhibitors | AID 485367;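 further: potency means the concentration at half of the fitted maximal effect; 0% = uninhibited 1x PFK enzyme wells and -100% = no-enzyme wells; nearly all actives have a fitted effect of over 60% in size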
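ADP-Glo luminescence quantified ADP after 45 min at room temperature, with 1.25 nM T. brucei PFK, 0.1 mM ATP and 0.5 mM fructose-6-phosphate in pH 8.0 TEA buffer. qHTS titrations up to 57 µM; curves classified by quality.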
p53 reactivation: mutant p53 re-activation in reporter cells | H1299 p53-A138V BP100-luciferase reporter, luminescence, 24 h | Potency, µM (titrated, usually from 92.2 µM), without a hit: top-dose activity change, positive = activation, usual class: activators | 320,000 compounds, 0.063% hits | AID 504706; further: potency means the concentration at half of the fitted maximal effect; % of control where 0% means no effect; nearly all actives have a fitted effect of over 45% in size
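H1299 (p53-null), stable ts p53-A138V + BP100-Luc; 1000 cells/well, Opti-MEM/10% FBS; cpd 4 pt, 1:5; 24 h, 37 deg C, 5% CO2; detection reagent 10 min RT; luminescence.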
RXFP1 agonist: RXFP1 (human) receptor agonism; Q9HBX9; HEK293T-RXFP1 cAMP TR-FRET, 30 min; response scale: percent of porcine relaxin response, buffer zero; Potency, µM (series often up to 57.5 µM), for inactives: at the highest dose activation, most hits filed as activators; 370,000 compounds, 0.3% hits; AID 2676; further: potency means the concentration at half of the fitted maximal effect; on the % scale 0 is the no-effect control and ±100 the full control effect; nearly all actives have a fitted effect of over 60% in size
Target sequence (Q9HBX9 whole entry, looked up): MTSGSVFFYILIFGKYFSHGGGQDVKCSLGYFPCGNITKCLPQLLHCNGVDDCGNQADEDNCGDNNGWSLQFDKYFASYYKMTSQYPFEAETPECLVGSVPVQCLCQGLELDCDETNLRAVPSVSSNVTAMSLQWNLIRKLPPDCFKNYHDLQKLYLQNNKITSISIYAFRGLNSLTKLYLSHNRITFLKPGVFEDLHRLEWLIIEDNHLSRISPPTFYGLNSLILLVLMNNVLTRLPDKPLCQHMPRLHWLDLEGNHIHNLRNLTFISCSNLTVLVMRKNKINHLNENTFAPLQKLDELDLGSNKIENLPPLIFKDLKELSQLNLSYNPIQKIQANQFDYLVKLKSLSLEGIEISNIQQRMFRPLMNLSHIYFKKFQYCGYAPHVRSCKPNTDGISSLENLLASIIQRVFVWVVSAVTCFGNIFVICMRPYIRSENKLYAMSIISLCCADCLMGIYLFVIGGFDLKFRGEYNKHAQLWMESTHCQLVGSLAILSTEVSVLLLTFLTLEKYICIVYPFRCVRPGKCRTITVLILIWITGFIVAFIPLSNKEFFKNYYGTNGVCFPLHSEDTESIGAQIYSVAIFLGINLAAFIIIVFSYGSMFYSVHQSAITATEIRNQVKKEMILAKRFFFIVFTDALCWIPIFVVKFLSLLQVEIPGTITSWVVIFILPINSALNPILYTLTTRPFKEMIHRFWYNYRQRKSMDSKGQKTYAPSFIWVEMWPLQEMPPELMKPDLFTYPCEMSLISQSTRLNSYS
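cAMP rise read by TR-FRET after 30 min, 37C compound exposure (up to 58 uM) in RXFP1-transfected HEK293 cells with Ro 20174 present. EC50 from Hill-equation fits, with 29 nM porcine relaxin as 100% and buffer as basal.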
gsp ag: activates gsp, the McCune-Albright syndrome mutation; Potency, µM (titrated, usually from 76.9 µM), inactives show at the top dose activation (cAMP increase), usual class: activators; AID 624287; 340,000 compounds, 0.13% hits; gsp mutant cells, cAMP HTRF, 30 min; active means well fitted activation curve with a large enough effect; inconclusive means small, poorly fitted or top-dose-only effect, or another doubt; inactive means no such curve, though single readings can be large or run the other way; cell line not stated here;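 further: phosphodiesterase inhibitor Ro 20-1724 added with compounds to block cAMP breakdown; potency means the concentration at half of the fitted maximal effect; nearly all actives have a fitted effect of over 60% in size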
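Cells in DMEM/10% FBS with G418 were pretreated with compounds in DMSO plus […] (300 uM stock) for 30 min at 37C. cAMP was measured by HTRF (cAMP-d2 plus anti-cAMP antibody-K) after 30 min at room temperature.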
gsp antag: gsp mutant antagonism. gsp-mutant cells, cAMP HTRF, 30 min. Potency, µM (top dose mostly 76.9 µM), for inactives: at the highest dose activity change, negative = inhibition, actives largely listed as inhibitors. 340,000 compounds, 0.4% hits. AID 624288; calls by dose curve; cell line not stated here;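 further: intracellular cAMP measured with PDE inhibitor Ro 20-1724 present during compound exposure; potency means the concentration at half of the fitted maximal effect; on the % scale 0 is the no-effect control and ±100 the full control effect; nearly all actives have a fitted effect of over 65% in size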
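Cells in G418 medium, seeded 16-24 h, 37C; buffer exchange to DPBS + 1 mM CaCl2, 0.5 mM MgCl2, 0.05% BSA; cpds in DMSO + […] (300 uM stock), 30 min 37C; HTRF cAMP detection.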
RXFP1 antag: RXFP1 (human) relaxin receptor antagonism | activity change, negative = inhibition, % at 57.5 µM | HEK293-RXFP1, relaxin-stimulated cAMP HTRF, 30 min; hits give low values | Q9HBX9 | 350,000 compounds, 0.59% hits;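 active means activity change of -60% or lower, but not beyond a set lower limit; inconclusive means change between -60% and -40%, or beyond the set limit; inactive means change above -40%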; further: on the % scale 0 is the no-effect control and ±100 the full control effect
TbPFK ATP: orthogonal confirmation of T. brucei phosphofructokinase inhibitors; shares compounds with Tb PFK inh-1; Tb PFK enzyme, ATP depletion, Kinase-Glo Plus luminescence; Potency, µM (doses to about 57.5 µM), inactives show top-dose inhibition; 1,100 compounds, 47% hits; AID 504636; calls by dose curve; further: potency means the concentration at half of the fitted maximal effect; nearly all actives have a fitted effect of over 60% in size
Tb PFK inh-2: T. brucei PFK enzyme inhibition, hit validation. AID 504637. Potency, µM (titrated, usually from 57.5 µM), for the others: top-dose activity change, negative = inhibition, usual class: inhibitors. 1,100 compounds, 41% hits. shares compounds with Tb PFK inh-1. purified T. brucei PFK, ADP-Glo luminescence, 45 min;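 further: potency means the concentration at half of the fitted maximal effect; plate controls were full PFK enzyme control for no effect and no enzyme control for full effect; nearly all actives have a fitted effect of over 60% in size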
* = called active by the depositor; ? = inconclusive; . = no result given; [ ] = remark or other dose. Unless noted, the call rests on the fitted dose curve; in most records, active means well fitted curve in the direction sought with a large enough effect; inconclusive means small, poorly fitted or top-dose-only effect, or another doubt; inactive means no such curve, though single readings can be large; an effect the other way counts as inactive or inconclusive.

SMILES | Tb PFK inh-1 | p53 reactivation | RXFP1 agonist | gsp ag | gsp antag | RXFP1 antag | TbPFK ATP | Tb PFK inh-2
O=C(c1ccc2c3c(cccc13)CC2)C1CCCN(Cc2ncc[nH]2)C1 (stereo not given) | 0% | -5% | 2% | 7%[15.4 µM] | . | -12 | . | .
Nc1cc(N)cc(C(=O)Nc2ccc3c(c2)C(=O)NC3=O)c1 | ? | 0% | -4% | -5% | -3% | 5 | ? | ?
N#Cc1sc(NCc2ccccc2)nc1Cl | 19µM* | -1% | 2% | 3%[15.4 µM] | 1% | -23 | 11µM* | 27µM*
CN(C(=O)Nc1ccc(Cl)c(Cl)c1)c1ccccc1C(=O)O | 15µM* | 19% | 5% | 9%[15.4 µM] | 5% | 0 | ? | ?
Cc1ccc(-c2cc(C(=O)N/N=C/C(Br)=C/c3ccccc3)n[nH]2)o1 | ? | 2% | 0% | -28% | -11% | ? | -20% | ?
COc1ccc2o/c(=N/NC(=O)c3cccs3)c(C(N)=O)cc2c1 | ? | ? | 0% | -28% | ? | 3 | -31% | ?
O=C(O)C1C2C=CC(C2)C1C(=O)Nc1ccc(Cl)c(Cl)c1 (stereo not given) | 21µM* | . | 1% | -66% | 4% | 4 | 18% | -13%
Cc1noc(C)c1COc1ccc(C(=O)NNC(=O)c2ccccc2O)cc1 | 5.4µM* | 1% | 0% | 13%[15.4 µM] | 2% | 7 | 7% | 6%
COc1cccc(-n2c(O)c(C=Nc3c(C)n(C)n(-c4ccccc4)c3=O)c(=O)[nH]c2=O)c1 | 5% | -3% | 2% | 10%[15.4 µM] | 13% | -8 | . | .
Cc1ccccc1N | 3% | 3% | 0% | . | 1% | . | . | .
O=C(Cc1ccc(Cl)cc1)N/N=C/c1cccc(O)c1 | 9.5µM* | . | 1% | 0% | 50µM* | 10 | 11µM* | 12µM*
CS(=O)(=O)Nc1ccccc1C(=O)OCC(=O)N1CCC(c2ccccc2)=N1 | ? | -7% | 2% | -45% | -8% | -3 | ? | ?
O=C(O)c1cccc(-n2sc3ccccc3c2=O)c1 | 6µM* | ? | 0% | -8% | ? | . | 15µM* | 17µM*
Fc1ccc(C2NCCc3[nH]cnc32)cc1 (stereo not given) | -3% | -10% | 0% | 12% | 10% | 5 | . | .
O=C(NCc1ccccc1)Oc1cccc(Cl)c1 | -14% | ? | 1% | 10% | -4% | -5 | . | .
O=c1[nH]c(=S)[nH]c(O)c1N=Nc1cc(S(=O)(=O)Nc2ccc(Cl)cc2)ccc1Cl | -1% | 0% | 1% | -47% | ? | -26 | . | .
CC(CNc1ccccc1O)C(=O)O (stereo not given) | 24µM* | 4% | 0% | -4% | -12% | -4 | ? | ?
CN(C)C=Nc1ccc(Cl)c(Cl)c1 | 27µM* | 0% | -1% | 3% | 9% | 0 | 12% | -8%
O=C(CSc1ccc(Cl)cc1)NC1=NN(c2ccccc2)C(=O)C1 | 0% | -10% | 1% | ? | -2% | 5 | . | .
O=C(Oc1ccc(C(=S)N2CCOCC2)cc1)c1ccc([N+](=O)[O-])cc1[N+](=O)[O-] | 1% | ? | 1% | -19% | -3% | -2 | . | .
C/C(=N\N1CCN(C)CC1)c1c(O)n(Cc2ccccc2)c(=O)[nH]c1=O | -3% | 17% | 1% | -28% | 8% | 21 | . | .
Nc1ccc2nonc2c1[N+](=O)[O-] | -4% | 3% | 4% | 16% | 1% | 10 | . | .
Cc1ccc2c(CN3CC=C(c4ccccc4)CC3)cc(=O)oc2c1C | -1% | -1% | 0% | 4% | 2% | -3 | . | .
COc1ccc(-c2[nH]ncc2CNC(C)Cc2cccc(C)n2)cc1F (stereo not given) | -3% | -2% | -3% | -2%[15.4 µM] | 3% | -9 | . | .
Cc1c(Cl)sn(-c2ccc(Cl)cc2)c1=O | 6.7µM* | -7% | 0% | 20% | -24% | ? | 3µM* | 5.4µM*
SMILES | Tb PFK inh-1 | p53 reactivation | RXFP1 agonist | gsp ag | gsp antag | RXFP1 antag | TbPFK ATP | Tb PFK inh-2
CC(=O)NS(=O)(=O)c1ccc(NC(=O)CSc2ccc(Cl)cc2)cc1 | 30µM* | -1% | 0% | 29% | 3% | -1 | 13µM* | 30µM*
CC(=O)Nc1ccccc1C(=O)OCC(=O)Nc1ncccn1 | 5% | 3% | 1% | -9%[15.4 µM] | 5% | -4 | . | .
O=C(OCc1ccco1)c1ccc(S(=O)(=O)N2CCCCC2)cc1 | 24µM* | ? | 1% | ? | 5% | 8 | ? | ?
O=C(N=Nc1c(O)[nH]c(=O)[nH]c1=O)C1COc2ccccc2O1 (stereo not given) | -4% | 1% | 0% | 13%[15.4 µM] | 12% | 10 | . | .
O=C(O)c1ccc(-n2cccc2/C=C2/NC(=O)N(c3ccccc3)C2=O)cc1 | ? | 5% | 1% | -2% | 3% | -2 | ? | 19µM*
CC1CCN(C(=O)COC(=O)c2cn(C)c3ccccc23)CC1 | -7% | 1% | 1% | 2% | 6% | 9 | . | .
Cc1nc2ccccc2c(=O)n1-c1ccc(F)cc1 | 18% | -6% | 0% | -19% | 6% | 7 | . | .
CN(C)c1ccc(/C=N/NC(=O)c2ccnn2C)cc1 | ? | 2% | -2% | 8% | -7% | -6 | -15% | -12%
O=C(Cc1ccc(Cl)c(Cl)c1)OCC(=O)c1ccc[nH]1 | ? | 2% | 5% | -46% | 22% | 1 | 9.5µM* | 19µM*
Cc1ccc(CCN2CC(C(=O)N3CCC4(CC3)OCCO4)CC2=O)cc1 (stereo not given) | -2% | -3% | 0% | 9% | 1% | -2 | . | .
O=C(COC(=O)c1ccccc1OC(F)F)Nc1ccc2[nH]c(=O)[nH]c2c1 | ? | 23% | 3% | -1%[15.4 µM] | 7% | -2 | ? | ?
COC(=O)\C(C(C)=O)=C(/C=C/C=C/C=C/N(C)C)N(C)C | ? | 13% | 2% | -9% | 1% | -9 | ? | ?
O=C(/C=C/c1ccc(O)c(O)c1)OC(Cc1ccc(O)c(O)c1)C(=O)O (stereo not given) | 2.7µM* | . | 1% | . | -10% | . | 3.4µM* | ?
O=C1OC(Nc2ccc(F)c([N+](=O)[O-])c2)c2ccccc21 (stereo not given) | 15µM* | -1% | 2% | -7%[15.4 µM] | 10% | 1 | 21µM* | ?
